High-throughput results as filed in PubChem BioAssay.
TrxR1 inh: blocks rat thioredoxin reductase 1; O89049; recombinant rTrxR1, NADPH fluorescence consumption, selenite substrate; Potency, µM (series often up to 114 µM), actives largely listed as inhibitors; 1% of 390,000 active; note: nearly all actives have a fitted effect of over 65% in size
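Rat TrxR1 (90 nM in the dispensed reagent) was pre-reduced with 400 uM NADPH for 5 min at room temperature, then incubated with compound for 15 min. After 400 uM selenite was added, NADPH fluorescence (Ex 340/Em 450 nm) was followed for 8 min.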
TrxR1 substrate: rat thioredoxin reductase 1 substrate activity; Potency, µM (doses to about 114 µM); 0.01% of 390,000 active; O89049; purified TrxR1 substrate turnover, NADPH consumption readout; note: nearly all actives have a fitted effect of over 50% in size
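Rat TrxR1, dispensed at 90 nM, was prereduced with 400 uM NADPH (final) for 5 min at ~22 deg C, then incubated with compound 15 min before 400 uM selenite. A first-read NADPH fluorescence drop versus no-compound background flagged substrates.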
GLS inh: glutaminase GLS (human) inhibition; GLS enzymatic activity, qHTS titration; Potency, µM (doses to about 45.5 µM), usual class: inhibitors; 0.21% of 410,000 active; AID 624170
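Two-point fluorescence kinetic (t0, 30 min RT) for hKGA; glutamate detected via glutamate oxidase–HRP–Amplex Red. Substrate: 1 mM L-glutamine solution; buffer 45 mM KH2PO4, pH 8.2.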
mIDH1 inhibitor: inhibitors of human mutant IDH1 R132H | O75874 | IDH1-R132H enzyme, NADPH consumption, diaphorase/resazurin fluorescence | Potency, µM (top dose mostly 76.6 µM), actives largely listed as inhibitors | 0.093% of 390,000 active | AID 602179; note: nearly all actives have a fitted effect of over 65% in size
Target sequence (O75874 whole entry R132H, stated change not applied): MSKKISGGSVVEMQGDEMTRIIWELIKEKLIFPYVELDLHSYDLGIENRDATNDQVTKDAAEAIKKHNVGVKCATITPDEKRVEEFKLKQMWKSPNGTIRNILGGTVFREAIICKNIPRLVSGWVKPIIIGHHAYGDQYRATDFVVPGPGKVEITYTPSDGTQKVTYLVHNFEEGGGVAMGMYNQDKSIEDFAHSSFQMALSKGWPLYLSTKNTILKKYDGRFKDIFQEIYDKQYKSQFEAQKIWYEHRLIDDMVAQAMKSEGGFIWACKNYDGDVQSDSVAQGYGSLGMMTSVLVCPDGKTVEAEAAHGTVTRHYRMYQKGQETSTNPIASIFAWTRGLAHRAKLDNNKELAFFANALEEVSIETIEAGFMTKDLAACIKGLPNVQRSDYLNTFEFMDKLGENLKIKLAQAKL
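IDH1-R132H (0.5 ug/mL dispensed) in pH 7.5 Tris buffer was preincubated 30 min with compound, then given a substrate mix of 0.016 mM NADPH and 2 mM alpha-KG for 80 min at room temperature; remaining NADPH was read by diaphorase/resazurin fluorescence.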
Of the large screens only hits and unclear results are named; the others gave an inactive call. Most compounds without a hit are left out; they make up all but 1.2% or so of the library. Calls come from the whole dose curve; as a rule, active = well fitted curve in the direction sought with a large enough effect; inconclusive = small, poorly fitted or top-dose-only effect, or another doubt; inactive = no such curve, though single readings can be large; an effect the other way counts as inactive or inconclusive.

CCCS(=O)(=O)c1c(S(=O)(=O)CCC)c2c3ccccc3ccn2c1C(=O)OC	none
CCCC1(C)C(C#N)(C#N)C1(C#N)C#N	TrxR1 inh inconclusive (no result: GLS inh, mIDH1 inhibitor)
O=C1CSC(=S)N1/N=C/c1ccc2c(c1)OCCO2	TrxR1 inh 79µM
O=C(Nc1nccs1)c1ccc(Br)o1	none
CC(C)=NOc1cc(NC(=O)CCl)cc([N+](=O)[O-])c1	TrxR1 inh 2.8µM
COC(=O)CNC(=O)C1Nc2ccccc2C2C=CCC12 (stereo not drawn)	TrxR1 inh 8.91µM
O=C(NP(=O)(N1CCOCC1)N1CCOCC1)C1=C(N2CCOCC2)/C(=C\c2ccccc2)CC1	TrxR1 inh 14µM
COc1cccc(-n2nnnc2SCC(=O)Nc2ccccc2OC)c1	none
O=C(CN1C(=O)/C(=C/c2ccco2)SC1=S)Nc1ccc(C(=O)O)c(O)c1	GLS inh 22.4µM
C[C@H]1CCCCO[C@H](CN(C)C(=O)C2CCCCC2)[C@@H](C)CN([C@@H](C)CO)C(=O)c2cc(NC(=O)NC3CCCCC3)ccc2O1	none (no result: TrxR1 inh, TrxR1 substrate)
O=[N+]([O-])c1ccc(Oc2ccc(N=C=S)cc2)cc1	none (no result: TrxR1 inh, TrxR1 substrate, mIDH1 inhibitor)
CC(C)CCN1C(=O)CC(NNC(=O)c2ccc(S(=O)(=O)N3CCCC3)cc2)C1=O (stereo not drawn)	none
O=C(O)c1cccc(N2C(=O)c3cc([N+](=O)[O-])cc4cc([N+](=O)[O-])cc(c34)C2=O)c1	TrxR1 inh 11µM, GLS inh inconclusive
CC1(C)Cc2c(cnn2-c2ccc(F)cc2)C(NC(=O)C2=NNC(=O)CC2)C1 (stereo not drawn)	GLS inh 16µM
Cc1c(CCCl)c(Cl)n2c(nc3ccccc32)c1C#N	TrxR1 inh 2.2µM
CC(=O)NC(=S)Nc1ccc(NC(=S)NC(=O)c2cccs2)cc1	none
S=C(c1ccc(-c2ccc(Br)cc2)o1)N1CCOCC1	none
N#C/C(=C1/SC[C@@H](c2ccc(Cl)cc2Cl)S1)n1ccnc1	none (no result: TrxR1 inh, TrxR1 substrate, mIDH1 inhibitor)
Clc1cc2cccnc2c2ncccc12	none
Cn1nnnc1SCC1=C(C(=O)O)N2C(=O)C(NC(=O)C3CC3c3ccccc3)C2SC1 (stereo not drawn)	TrxR1 inh inconclusive
CCOC(=O)c1c(C)oc2nc(C)nc(N3CCN(c4cc(Cl)ccc4C)CC3)c12	none
Cc1cccc(NCCC(=O)c2ccc([N+](=O)[O-])cc2)c1C	TrxR1 inh 4.5µM
CC(=O)Nc1ccc2nc(-c3ccc(Br)o3)[nH]c2c1	TrxR1 inh 11.2µM
CNc1ccc(/C=C2\C=Cc3ccccc32)cc1OC	none (no result: GLS inh, mIDH1 inhibitor)
CCCCNC(=O)C1(C)CCC(=O)N1c1cc(C(C)(C)C)nn1C (stereo not drawn)	none (no result: TrxR1 inh, TrxR1 substrate, mIDH1 inhibitor)
CCc1cccc(C)c1NC(=O)CSc1nc2ccccc2nc1N1CCOCC1	none
Clc1cccc[n+]1CCCCCC[n+]1ccccc1Cl	TrxR1 inh 56µM (no result: GLS inh, mIDH1 inhibitor)
CN(C)[C@H]1C(=O)C(C(=O)NCN2CCCC2)=C(O)[C@]2(O)C(=O)C3=C(O)c4c(O)cccc4[C@@](C)(O)[C@H]3C[C@@H]12	GLS inh 5µM (no result: TrxR1 inh, TrxR1 substrate, mIDH1 inhibitor)
N#CC(C#N)=Cc1ccc(NC(=O)c2ccc(Br)cc2)cc1	TrxR1 inh 13µM
O=C(Nc1ccc2nc(-c3ccco3)c(-c3ccco3)nc2c1)NC1CC1	TrxR1 inh 4.47µM
O=C(Nc1cccc(-c2nc3ccccc3o2)c1)c1ccc(-c2ccc(Br)cc2)o1	none
COc1ccc(-c2cc(OC(=O)c3ccccc3C)c3c(C)oc(C)c3c(=O)c2)cc1	TrxR1 inh inconclusive
Cc1ccsc1C(=O)N1CCN(c2ncc(C(F)(F)F)cc2Cl)CC1	none
O=C1OC(CN(Cc2ccccc2)Cc2ccccc2)CN1N=Cc1ccc([N+](=O)[O-])o1 (stereo not drawn)	TrxR1 inh 56µM
CCOC(=O)C1CCCN(C(=O)c2ccc(-c3ccc([N+](=O)[O-])cc3)o2)C1 (stereo not drawn)	TrxR1 inh 10µM
COCc1ccc(C(=O)N2CCCC(CNC(=O)c3ccc(F)cc3)C2)o1 (stereo not drawn)	TrxR1 inh 35µM
CCCC(=O)O[C@]1(C(=O)COC(=O)CC)[C@@H](C)C[C@H]2[C@@H]3CCC4=CC(=O)C=C[C@@]4(C)[C@@]3(F)[C@H](O)C[C@@]21C	none (no result: TrxR1 inh, TrxR1 substrate, mIDH1 inhibitor)
CCNc1ccccc1CP(=O)(c1ccccc1)c1ccccc1O (stereo not drawn)	TrxR1 inh 50µM
Cc1nc([N+](=O)[O-])c(Br)n1CC(=O)c1ccccc1	TrxR1 inh 11µM
Oc1ccc(-c2csc(-c3cccnc3)n2)cc1O	GLS inh 3.5µM
Cc1nnc(SCC2=C(C(=O)O)N3C(=O)C(NC(=O)Cn4ncc(Cl)c4C)C3SC2)s1 (stereo not drawn)	TrxR1 inh 22.4µM, GLS inh inconclusive
COc1ccc(OCC#CCN2CC(C)OC(C)C2)cc1 (stereo not drawn)	TrxR1 inh 16µM
CN1c2ccccc2N(C)C1(C)c1ccccc1	TrxR1 inh inconclusive
Cc1ccc(CNC(=O)/C=C/c2ccc(Br)o2)cc1	TrxR1 inh inconclusive
Oc1c(I)cc(Cl)c2cccnc12	TrxR1 inh 7.9µM
COc1cc(O)c(C=NN2C(=O)CSC2=S)c(OC)c1	none (no result: TrxR1 inh, TrxR1 substrate)
Cc1ccc(S(=O)(=O)CNC(=S)c2ccc3ccccc3c2)cc1	TrxR1 inh 40µM
Cc1ccc(N2C(=O)[C@@H]3[C@H](C2=O)C2c4ccccc4C=CN2[C@@H]3C(=O)c2ccco2)c(C)c1 (stereo partly drawn)	TrxR1 inh 14µM
O=C1CC(NS(=O)(=O)c2ccc([N+](=O)[O-])cc2)CN1c1ccc2c(c1)OCCO2 (stereo not drawn)	none
CN1CCN(Cc2cc(COCc3ccccc3)c3cccnc3c2O)CC1	TrxR1 inh inconclusive, GLS inh 4µM
O=C(Cc1ccc(OCCCc2ccccc2)cc1)NO	none (no result: GLS inh, mIDH1 inhibitor)
Cc1cc(Cl)n2c(nc3ccccc32)c1C#N	TrxR1 inh 7.1µM
COc1ccc(C(=O)C2C(=O)C(=O)N(Cc3ccco3)C2c2cccs2)cc1 (stereo not drawn)	TrxR1 inh 44.7µM (no result: GLS inh, mIDH1 inhibitor)
Oc1ccc(-c2csc(-c3ccccc3)n2)cc1O	GLS inh inconclusive
Nc1c(N=O)c(=O)[nH]c(=O)n1-c1ccccc1	none
Cc1ccc(NC(=O)CSc2nnc(-c3ccco3)c(-c3ccco3)n2)cc1	TrxR1 inh 1µM
Nc1ccc(-c2nc3ncccc3o2)c(O)c1	TrxR1 inh 89µM
Cc1ccc(CNC(=O)CSc2nc3c(sc4ccccc43)c(=O)n2CCCOC(C)C)cc1	none
Cc1ccc(S(=O)(=O)CNC(=S)c2cccc(C)c2)cc1	TrxR1 inh inconclusive
CCCNC(=O)Cn1nc(-c2ccc(C)cc2)c2cnc3ccc(CC)cc3c21	none
COCCN(C(=O)c1ccc(C)c(S(=O)(=O)N2CCOCC2)c1)c1c(N)n(CC(C)C)c(=O)[nH]c1=O	none
Cn1c(-n2cccc2)c(-c2c(-c3ccccc3)[nH]c3c2c(=O)n(C)c(=O)n3C)c(=O)n(C)c1=O	none
